# From publication PMC11062922 (Nature Chemical Biology, 2023)
# Where two headings read alike, the source gives them in different places.
# Tests used:
# [1] = system: AAK1; design: species or system human, MV4-11 + K-562 + COLO205 + SK-N-BE2 + OVCAR-8; conditions: read-out: apparent Kd, n = 1
# [2] = system: BMP2K; design: species or system human, MV4-11 + K-562 + COLO205 + SK-N-BE2 + OVCAR-8; conditions: read-out: apparent Kd, n = 1
# [3] = system: CLK1; design: species or system human, MV4-11 + K-562 + COLO205 + SK-N-BE2 + OVCAR-8; conditions: read-out: apparent Kd, n = 1
# [4] = system: CSNK2A1;CSNK2A3; design: species or system human, MV4-11 + K-562 + COLO205 + SK-N-BE2 + OVCAR-8; conditions: read-out: apparent Kd, n = 1
# [5] = system: CSNK2A2; design: species or system human, MV4-11 + K-562 + COLO205 + SK-N-BE2 + OVCAR-8; conditions: read-out: apparent Kd, n = 1
# [6] = system: FLT4; design: species or system human, MV4-11 + K-562 + COLO205 + SK-N-BE2 + OVCAR-8; conditions: read-out: apparent Kd; compound concentrations:100 nM and 1000 nM (sheet 'Samples'); n = 1
# [7] = system: GAK; design: species or system human, MV4-11 + K-562 + COLO205 + SK-N-BE2 + OVCAR-8; conditions: read-out: apparent Kd; compound concentrations:100 nM and 1000 nM (sheet 'Samples'); n = 1
# [8] = system: GSK3A; design: species or system human, MV4-11 + K-562 + COLO205 + SK-N-BE2 + OVCAR-8; conditions: read-out: apparent Kd, n = 1
# [9] = system: GSK3B; design: species or system human, MV4-11 + K-562 + COLO205 + SK-N-BE2 + OVCAR-8; conditions: read-out: apparent Kd, n = 1
# [10] = system: PAK4; design: species or system human, MV4-11 + K-562 + COLO205 + SK-N-BE2 + OVCAR-8; conditions: read-out: apparent Kd, n = 1
# [11] = system: PKN3; design: species or system human, MV4-11 + K-562 + COLO205 + SK-N-BE2 + OVCAR-8; conditions: read-out: apparent Kd; compound concentrations:100 nM and 1000 nM (sheet 'Samples'); n = 1
# [12] = system: PRKAG1; design: species or system human, MV4-11 + K-562 + COLO205 + SK-N-BE2 + OVCAR-8; conditions: read-out: apparent Kd, n = 1
# [13] = target: Q6ZSR9 (human, UniProt Q6ZSR9); design: species or system MV4-11 + K-562 + COLO205 + SK-N-BE2 + OVCAR-8; conditions: read-out: apparent Kd, n = 1
# [14] = system: RET; design: species or system human, MV4-11 + K-562 + COLO205 + SK-N-BE2 + OVCAR-8; conditions: read-out: apparent Kd, n = 1
# [15] = system: SIK2; design: species or system human, MV4-11 + K-562 + COLO205 + SK-N-BE2 + OVCAR-8; conditions: read-out: apparent Kd, n = 1
# [16] = system: CLK4; design: species or system human, MV4-11 + K-562 + COLO205 + SK-N-BE2 + OVCAR-8; conditions: read-out: apparent Kd, compound concentrations: 100 nM and 1000 nM (sheet 'Samples'), n = 1
# [17] = system: MELK; design: species or system human, MV4-11 + K-562 + COLO205 + SK-N-BE2 + OVCAR-8; conditions: read-out: apparent Kd, n = 1
# [18] = system: NUAK1; design: species or system human, MV4-11 + K-562 + COLO205 + SK-N-BE2 + OVCAR-8; conditions: read-out: apparent Kd; compound concentrations: 100 nM and 1000 nM (sheet 'Samples'), CATDS: 6.4011411937308901E-2; n = 1
# [19] = system: PKN1; design: species or system human, MV4-11 + K-562 + COLO205 + SK-N-BE2 + OVCAR-8; conditions: read-out: apparent Kd; compound concentrations: 100 nM and 1000 nM (sheet 'Samples'), CATDS: 8.6733801464620904E-3; n = 1
# [20] = compound concentrations:100 nM and 1000 nM (sheet 'Samples')
# Chain of Q6ZSR9 (Q6ZSR9 whole entry, looked up): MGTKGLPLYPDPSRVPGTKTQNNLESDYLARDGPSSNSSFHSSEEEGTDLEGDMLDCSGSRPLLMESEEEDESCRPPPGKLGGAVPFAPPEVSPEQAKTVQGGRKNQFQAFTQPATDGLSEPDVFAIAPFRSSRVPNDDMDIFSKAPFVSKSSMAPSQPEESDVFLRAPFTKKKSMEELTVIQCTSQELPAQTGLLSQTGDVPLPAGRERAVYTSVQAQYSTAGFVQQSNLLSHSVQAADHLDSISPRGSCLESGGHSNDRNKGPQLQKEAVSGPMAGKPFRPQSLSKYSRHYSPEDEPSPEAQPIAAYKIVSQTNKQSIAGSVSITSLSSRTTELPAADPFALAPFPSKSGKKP
compound,measurement,setting,value
CC(=O)N[C@@H](Cc1ccc(OP(=O)(O)O)cc1)C(=O)N[C@H]1CCC(=O)N2CCC[C@@H](C(=O)NCc3ccc(Cl)cc3)N2C1=O [RO0325308-000],potency estimated from few doses,[1]; [20],737 nM
same,potency estimated from few doses,[2]; [20],1480 nM
same,potency estimated from few doses,[3]; [20],60.4 nM
same,potency estimated from few doses,[4]; [20],1430 nM
same,potency estimated from few doses,[5]; [20],1780 nM
same,potency estimated from few doses,[6],28.4 nM
same,potency estimated from few doses,[7],59.4 nM
same,potency estimated from few doses,[8]; [20],59 nM
same,potency estimated from few doses,[9]; [20],60.7 nM
same,potency estimated from few doses,[10]; [20],1170 nM
same,potency estimated from few doses,[11],152 nM
same,potency estimated from few doses,[12]; [20],523 nM
same,potency estimated from few doses,[13]; [20],1030 nM
same,potency estimated from few doses,[14]; [20],876 nM
same,potency estimated from few doses,[15]; [20],943 nM
O=C1N=C(NCc2cccs2)O/C1=C\c1ccc2ncccc2c1 [RO4624208-000],potency estimated from few doses,"[1]; compound concentrations: 100 nM and 1000 nM (sheet 'Samples'), CATDS: 0.10731748351682301",135 nM
same,potency estimated from few doses,"[2]; compound concentrations: 100 nM and 1000 nM (sheet 'Samples'), CATDS: 4.6084247955460698E-2",1920 nM
same,potency estimated from few doses,"[3]; compound concentrations: 100 nM and 1000 nM (sheet 'Samples'), CATDS: 0.227495449578137",23.7 nM
same,potency estimated from few doses,[16]; CATDS: 0.59916054369274396,4.27 nM
same,potency estimated from few doses,"[4]; compound concentrations: 100 nM and 1000 nM (sheet 'Samples'), CATDS: 6.2614032961525998E-2",629 nM
same,potency estimated from few doses,"[5]; compound concentrations: 100 nM and 1000 nM (sheet 'Samples'), CATDS: 6.3902524713508005E-2",590 nM
same,potency estimated from few doses,"[13]; compound concentrations: 100 nM and 1000 nM (sheet 'Samples'), CATDS: 0.11947964791327",103 nM
O=C(O)C(F)(F)F.O=c1[nH]ccc2nc(N[C@@H]3CCNC3)nc(Nc3ccc4c(c3)S(=O)(=O)CC4)c12 [GSK2181306A],potency estimated from few doses,"[1]; compound concentrations: 100 nM and 1000 nM (sheet 'Samples'), CATDS: 1.0213142208507E-2",800 nM
same,potency estimated from few doses,"[2]; compound concentrations: 100 nM and 1000 nM (sheet 'Samples'), CATDS: 1.9243702463248E-2",190 nM
same,potency estimated from few doses,[16]; CATDS: 8.1810149624153006E-3,1760 nM
same,potency estimated from few doses,"[4]; compound concentrations: 100 nM and 1000 nM (sheet 'Samples'), CATDS: 0.112951755046268",11.3 nM
same,potency estimated from few doses,"[5]; compound concentrations: 100 nM and 1000 nM (sheet 'Samples'), CATDS: 0.17006619432900399",6.46 nM
same,potency estimated from few doses,"[8]; compound concentrations: 100 nM and 1000 nM (sheet 'Samples'), CATDS: 1.81293399995681E-2",213 nM
same,potency estimated from few doses,"[9]; compound concentrations: 100 nM and 1000 nM (sheet 'Samples'), CATDS: 1.53717620719534E-2",296 nM
same,potency estimated from few doses,"[17]; compound concentrations: 100 nM and 1000 nM (sheet 'Samples'), CATDS: 8.8391559742386702E-3",1290 nM
same,potency estimated from few doses,[18],25.9 nM
same,potency estimated from few doses,"[10]; compound concentrations: 100 nM and 1000 nM (sheet 'Samples'), CATDS: 3.0355378859093798E-2",85 nM
same,potency estimated from few doses,[19],1380 nM
same,potency estimated from few doses,"[12]; compound concentrations: 100 nM and 1000 nM (sheet 'Samples'), CATDS: 1.1132465742589101E-2",629 nM
same,potency estimated from few doses,"[13]; compound concentrations: 100 nM and 1000 nM (sheet 'Samples'), CATDS: 1.2146463936907201E-2",503 nM
same,potency estimated from few doses,"[14]; compound concentrations: 100 nM and 1000 nM (sheet 'Samples'), CATDS: 2.5699150815533801E-2",113 nM
same,potency estimated from few doses,"[15]; compound concentrations: 100 nM and 1000 nM (sheet 'Samples'), CATDS: 1.23582822640132E-2",483 nM
Nc1nc(Nc2ccccc2)cc(-c2ccc3c(N)n[nH]c3c2)n1 [GSK2225749A],potency estimated from few doses,[1]; [20],130 nM
same,potency estimated from few doses,[2]; [20],554 nM
same,potency estimated from few doses,[17]; [20],823 nM
same,potency estimated from few doses,[13]; [20],125 nM
